Pf growth 48h: P. falciparum growth inhibition at 48 hours (one generation); P. falciparum luciferase growth in erythrocytes, 48 h; Potency, µM (doses to about 28.7 µM), actives largely listed as inhibitors; hit rate 5.9% among 310,000
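Cell-based growth assay: transgenic P. falciparum expressing firefly luciferase, cultured in red cells within RPMI 1640 containing 0.5% w/v Albumax, 24 mM bicarbonate and gentamycin. A drop in luciferase activity indicates inhibition.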
Cycloheximide cs: affects cycloheximide protein synthesis inhibition readout, counter-screen | cell reporter, cycloheximide protein synthesis inhibition counterscreen | max response, % | hit rate 12% among 300,000 | AID 2314; in the data active = max response mostly above about 13%, no sharp cut-off; inactive = mostly below about 14%; also: read at 38.3 µM for the half of the compounds with a filed dose
Shiga inhibitor: blocks Shiga toxin action in Vero cells | Vero cells, Shiga toxin protein synthesis inhibition reporter | inhibition, % at 38.7 µM | hit rate 9.2% among 290,000; in the data active = inhibition mostly above about 28%, no sharp cut-off; inactive = mostly below about 43%
Pf growth 96h: P. falciparum growth inhibition at 96 hours. P. falciparum luciferase reporter growth, 96 h. Potency, µM (series often up to 28.7 µM), actives largely listed as inhibitors. hit rate 6.9% among 320,000. AID 504834
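Readout is luminescence from an integrated firefly luciferase in P. falciparum. Red cells, 2% hematocrit and 0.05% parasitemia final, were cultured with compound through two parasite generations (96 hours) at 37 C, 5% CO2.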
Of the large screens only hits and unclear results are named; the others gave an inactive call. Compounds with a hit are over-represented: about 21% of the library has one in this group of screens. Unless noted, calls follow the shape of the dose curve; as a rule, active = well fitted inhibition curve with a large enough effect; inconclusive = small, poorly fitted or top-dose-only effect, or another doubt; inactive = no such curve, though single readings can be large or run the other way.

Cc1c(/C=C/C(=O)c2cccs2)cnn1C	Cycloheximide cs 33.4, Shiga inhibitor 95.6
O=C(CCS(=O)(=O)c1ccc(Cl)cc1)Nc1nnc(-c2ccco2)o1	none (no result: Cycloheximide cs, Shiga inhibitor)
COc1ccc(CCNC(=O)c2coc(=O)c(Br)c2)cc1	Cycloheximide cs 26, Shiga inhibitor 71
COc1ccc(C2C(C(C)=O)=C(C)N=c3s/c(=C/c4ccc5c(c4)OCO5)c(=O)n32)cc1 (configuration not stated)	Pf growth 48h 13µM, Pf growth 96h inconclusive
CNC(=S)N(CCc1c(C)[nH]c2ccccc12)Cc1cc(OC)c(OC)c(OC)c1	Pf growth 48h inconclusive, Pf growth 96h inconclusive
CN(C)c1cc[n+](CC(=O)Nc2ccc(Cl)c([N+](=O)[O-])c2)cc1	Pf growth 48h 1.2µM (no result: Shiga inhibitor)
Cc1cc(C)nc(NC2=NCCN2C(=S)Nc2ccc(C)c(C)c2)n1	Pf growth 48h inconclusive, Pf growth 96h inconclusive
CC(CCc1ccccc1)NC(=O)CNC(=O)N1CC(=O)Nc2ccccc21 (configuration not stated)	none
CCCOc1c(Br)cc(C(=O)OCC(=O)NC(=O)c2cccn2C)cc1OC	none (no result: Cycloheximide cs, Shiga inhibitor)
CSc1cccc(NC(=O)c2cc(S(=O)(=O)N3CCc4ccccc43)cn2C)c1	Pf growth 48h inconclusive, Pf growth 96h inconclusive
CCN1C(=O)C2C(c3cccc(F)c3)NC(C)(C(=O)OC)C2C1=O (configuration not stated)	none
NC(=O)c1ccsc1NC(=O)COC(=O)c1ccccc1NCc1ccco1	Cycloheximide cs 33, Shiga inhibitor 107, Pf growth 96h inconclusive
Cc1ccc(F)cc1NC(=O)N1CCN(c2ccnc3cc(Cl)ccc23)CC1	Pf growth 48h inconclusive, Pf growth 96h 6.57µM
CC1CCN(c2ccc(NC(=O)c3cccnc3)cc2)CC1	Cycloheximide cs 33.1, Shiga inhibitor 54.6
C=CCNC(=O)c1ccccc1NC(=O)C1COc2ccccc2O1 (configuration not stated)	Pf growth 48h inconclusive, Pf growth 96h inconclusive
O=C(Nc1nc2c(s1)CN(Cc1ccccc1)CC2)C1CCCC1	Pf growth 48h inconclusive, Cycloheximide cs 22.7, Pf growth 96h inconclusive
CC1CCN(c2c(NCC3CCC(C(=O)NCCCc4ccccc4)CC3)c(=O)c2=O)CC1 (configuration not stated)	Pf growth 48h inconclusive
CC(=O)c1sc(N/N=C\c2ccccc2O)nc1C	Cycloheximide cs 30.2
O=C(Nc1ccccc1)C1CCCN1S(=O)(=O)c1ccc(Br)cc1 (configuration not stated)	none
Cc1ccc(C(NC(=O)N2CCCC2)C(Cl)Cl)cc1F (configuration not stated)	Pf growth 48h inconclusive, Pf growth 96h inconclusive
CCCCc1cc(=O)oc2cc(C)cc(O)c12	Pf growth 48h inconclusive, Pf growth 96h inconclusive
CCOC(=O)C1=C(C)N=c2s/c(=C/c3ccco3)c(=O)n2C1c1cccc(OC)c1 (configuration not stated)	Pf growth 48h inconclusive, Cycloheximide cs 21
O=C(O)c1ccc(-n2nc(C(F)(F)F)cc2-c2cccs2)cc1	none
COc1ccc(C2=NN(C(=O)CN3CCOCC3)C(c3nc4ccccc4[nH]3)C2)cc1 (configuration not stated)	Cycloheximide cs 56, Shiga inhibitor 105
CCSc1ccc([C@@H]2[C@H]3C(=O)N(CC)C(=O)[C@H]3[C@]3(C(=O)OC)CCCCN23)cc1	Pf growth 48h 4.15µM, Pf growth 96h 4.65µM (no result: Cycloheximide cs, Shiga inhibitor)
Cc1ccc(C(C(=O)NC2CCCCC2)N(Cc2ccco2)C(=O)C2COc3ccccc3O2)o1 (configuration not stated)	Pf growth 48h 7.4µM (no result: Pf growth 96h)
Cc1ccc(S(=O)(=O)N2CCN(CN3C(=O)CC4(CCCC4)C3=O)CC2)cc1	Pf growth 48h inconclusive (no result: Cycloheximide cs, Shiga inhibitor)
CCOc1ccc(NC(=O)Cn2ncc3ccccc32)cc1	Cycloheximide cs 38, Shiga inhibitor 74
O=S(=O)(CCc1ccncc1)c1ccc(Cl)cc1	none
CC(=O)C(C)Oc1ccc2c3c(c(=O)oc2c1C)CCCC3 (configuration not stated)	Pf growth 48h 9.3µM, Pf growth 96h 8.3µM
CC(C)=CCC1=C(OCC(=O)O)C(=O)c2ccccc2C1=O	Pf growth 48h 13µM, Pf growth 96h 2.9µM
O=C(NNC(=S)NC(=O)c1cccnc1)c1ccc(F)cc1	Cycloheximide cs 28, Shiga inhibitor 39
CN1CCN(C2=NC(=O)/C(=C/c3ccccc3OS(=O)(=O)c3ccccc3)S2)CC1	Pf growth 48h inconclusive
O=C(CCc1ccccc1)c1ccc2c(c1)OCCCO2	Pf growth 48h inconclusive, Cycloheximide cs 69, Shiga inhibitor 125 (no result: Pf growth 96h)
CCOc1ccc(NC(=O)C(C)Sc2nccn2C)cc1 (configuration not stated)	Cycloheximide cs 17
O=C1c2ccccc2C(=O)N1CCN1CCOCC1	none (no result: Pf growth 48h)
Cc1ccc(CCNC(=O)C2CCN(S(=O)(=O)c3ccc4c(c3)CCC(=O)N4)CC2)cc1	none
CCCS(=O)(=O)N1CCC(Cc2ccc(OC)cc2)(C(=O)OCC)CC1	Cycloheximide cs 20
COc1cc(C)ccc1OCc1cc(C(=O)N2C[C@H]3CC[C@H]2C3)no1	Cycloheximide cs 21
Cc1cc(NC(=O)c2cccc(Cl)c2)n[nH]1	none (no result: Cycloheximide cs, Shiga inhibitor)
COc1ccc(-c2noc(-c3cccs3)n2)cc1OC	Cycloheximide cs 51.8, Shiga inhibitor 69.2
CN1Cc2cc(C(=O)c3cc(Cl)cc(CSc4ncccn4)c3O)cnc2NC1=O	Pf growth 96h 9.3µM
Cc1ccc(COC(=O)c2cc(S(=O)(=O)N3CCCCC3)ccc2N2CCOCC2)cc1	Pf growth 48h 9.3µM, Pf growth 96h inconclusive (no result: Cycloheximide cs, Shiga inhibitor)
COc1ccc(C2CC(c3ccccc3)=NN2C(=O)COC(=O)/C=C/c2ccc(O)c(OC)c2)cc1 (configuration not stated)	Pf growth 48h 15µM, Pf growth 96h inconclusive
CC(=O)N1c2ccc3ccccc3c2C2C=CCC2C1c1ccc(Br)cc1 (configuration not stated)	Pf growth 48h 5.86µM
CC1(C)C=Cc2c(c3c(c4c(=O)c(-c5ccc(O)cc5)coc24)OC(C)(C)CC3)O1	Pf growth 48h inconclusive, Pf growth 96h 9.28µM
O=C(Nc1ncccc1O)c1cccc(S(=O)(=O)N2CCc3ccccc32)c1	Pf growth 96h inconclusive
COc1ccc(CNC2CC(C)N(C)CC2C)cc1OC (configuration not stated)	Pf growth 48h 10µM
CCOc1ccccc1NC(=O)CN1C(=O)COc2ccccc21	Pf growth 96h 12µM
COc1ccc2cc(-c3cc(C(=O)OCC(=O)NC4CCS(=O)(=O)C4)c4ccccc4n3)ccc2c1 (configuration not stated)	Cycloheximide cs 26
CCCc1ccc(Oc2cn[nH]c2-c2ccc(O)c(C)c2O)cc1	Pf growth 96h 10.4µM
Cc1cc(NC(=O)c2ccc(NC(=O)C(C)C)cc2)no1	none (no result: Pf growth 96h)
C=CCc1ccc(OCCCCNC2CCCC2)c(OC)c1	none
CCC(=O)c1cn(CC(=O)Nc2cc(C)ccc2C)c2ccccc12	Pf growth 96h inconclusive (no result: Shiga inhibitor)
CCCCn1c(CCC(=O)O)nc2cc(S(=O)(=O)N(C)C)ccc21	Pf growth 48h inconclusive, Pf growth 96h inconclusive
O=C(N/N=C/c1c[nH]c2ccccc12)c1cccc([N+](=O)[O-])c1	Cycloheximide cs 26, Pf growth 96h inconclusive
CCOC(=O)c1ccc(NC(=O)CSc2nnc(-c3cccs3)n2C)cc1	Pf growth 48h inconclusive, Pf growth 96h 3.29µM
Cc1cccc(OCC2=N/C(=C\N(C)C)C(=O)O2)c1	Cycloheximide cs 22
CCOC(=O)c1cnn(-c2nc(OCC)cc(OCC)n2)c1C	Pf growth 48h inconclusive, Pf growth 96h inconclusive
FC(F)(F)c1nnc2ccc(N3CCOCC3)nn12	none (no result: Pf growth 96h)
CCn1cc(C(=O)NCc2ccccc2)c(=O)c2cc(F)c(N3CCN(C(=O)c4ccco4)CC3)cc21	Pf growth 96h 1.7µM (no result: Pf growth 48h)
O=C(N/N=C/c1ccccc1F)c1ccc(COc2ccccc2Cl)o1	none
